According to PubChem BioAssay AID1645860 (Buhrlage Lab, Dana-Farber Cancer Institute and Novartis …, 2021):
About 2,500 (5.3%) of roughly 47,000 compounds were called active. Cut-off read from the data, not from the text of the source: active = inhibition above about 30%; inactive = the rest. The full list was thinned out, with actives kept by preference.

Biological target: Ubiquitin carboxyl-terminal hydrolase 30 (Homo sapiens) (UniProt Q70CQ3)
Assay: inhibitors of human USP30 deubiquitinase (AID 1645860)
Settings: purified USP30, Ub-rhodamine cleavage fluorescence; at 25 µM; active compounds read high

Ubiquitin carboxyl-terminal hydrolase 30 (Homo sapiens), sequence (Q70CQ3 whole entry, looked up): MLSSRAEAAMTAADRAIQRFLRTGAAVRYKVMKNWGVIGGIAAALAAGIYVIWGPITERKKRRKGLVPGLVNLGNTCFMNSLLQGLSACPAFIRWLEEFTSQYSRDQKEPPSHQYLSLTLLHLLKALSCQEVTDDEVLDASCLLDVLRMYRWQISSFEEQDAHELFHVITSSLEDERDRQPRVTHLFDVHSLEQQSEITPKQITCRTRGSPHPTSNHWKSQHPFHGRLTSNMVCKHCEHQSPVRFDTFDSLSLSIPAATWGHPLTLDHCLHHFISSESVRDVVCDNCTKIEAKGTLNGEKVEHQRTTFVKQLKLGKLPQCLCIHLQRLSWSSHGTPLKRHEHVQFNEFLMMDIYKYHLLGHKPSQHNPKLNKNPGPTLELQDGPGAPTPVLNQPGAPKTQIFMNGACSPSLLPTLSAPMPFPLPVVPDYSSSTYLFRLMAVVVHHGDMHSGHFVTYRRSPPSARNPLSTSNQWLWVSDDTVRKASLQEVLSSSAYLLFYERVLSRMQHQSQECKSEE

inhibition, active:
Cc1ccc(Cn2cc(-c3noc(-c4ccc[nH]4)n3)nn2)cc1 65%
COc1ccc(CN=C2NS(=O)(=O)C(c3ccc(F)cc3)=C2C)cc1OC 37%
CC(O)CNc1ncnc2c1oc1nc(C(C)C)c3c(c12)CCC3 (configuration not stated) 38.1%
COCCNc1nn2c(-c3ccc4ccccc4c3)cnc2s1 30.2%
Cc1nc(-c2cccc(NC(=O)C3CCN(c4ccccc4)C3=O)c2)no1 (configuration not stated) 42.5%
O=c1ccc(-c2nc(-c3cnccn3)no2)cn1Cc1ccccc1C(F)(F)F 41.2%
O=C(Cn1c(=O)n(Cc2ccc3c(c2)OCO3)c(=O)c2ccccc21)NCc1ccco1 33%
CSCC[C@H](NC(=O)N1CCn2c1nc1ccccc12)C(=O)NCc1ccc2c(c1)OCO2 43.3%
Cc1ccc(NC(=O)Cc2sc(Nc3ccc(C)cc3)nc2O)cc1 53.6%
CCOc1ccccc1NC(=O)Nc1cc(-c2nc3ccccc3o2)ccc1OC 58.5%
Cc1cnc(NC(=O)Cn2cnc3c2c(=O)n(C)c(=O)n3C)s1 30.8%
COc1ccc(NC(=O)CS(=O)(=O)c2cn(CC(=O)N3CCCC3)c3ccccc23)cc1 30.4%
CCc1nc(SCC(=O)Nc2cccc3ccccc23)c2oc3ccccc3c2n1 47.2%
O=C(COc1ccc2oc3c(c2c1)CCCC3)Nc1ccccn1 48.3%
O=C(Nc1ccccc1F)NC1CCCN(c2cc(-c3ccncc3)[nH]n2)C1 (configuration not stated) 34.3%
COc1cccc(N2CCN(C(=O)Nc3ccc4c(c3)NC(=O)CO4)CC2)c1 69.6%
COc1ccc(NC(=O)C2=C(C)Nc3ncnn3C2c2cccc(OCc3ccc(F)cc3)c2)c(OC)c1 (configuration not stated) 60.3%

inhibition, inactive:
COc1cccc(-c2ocnc2C(=O)NCc2ccc(OC)c(OC)c2)c1 -25.4%
Cc1cc2oc(C(=O)Nc3ccc4c(c3)NC(=O)CO4)c(C)c2cc1Cl 19.5%
O=C(NCCc1ccccc1)c1cc2c(s1)CS(=O)(=O)C2 -21.6%
O=C(Nc1ccc2cn[nH]c2c1)c1cnn(-c2ccccc2)n1 -23.9%
O=C(c1ccc(N2CCCC2)nn1)N1CCN(c2ccccn2)CC1 3.65%
COCCn1cnc2nnc3ccc(C(=O)NC(C)C)cc3c21 -9.87%
COc1ccccc1CCNC(=O)c1cccc(N2C(=O)C(C)(C)CS2(=O)=O)c1 -7.58%
COc1ccc(C2(C(=O)Nc3cccnc3)CCOCC2)cc1 -2.08%
Cc1nc(N(C)C)cc(N2CCN(C(=O)Nc3ccc4c(c3)OCCO4)CC2)n1 -13.9%
CC(=O)Nc1cccc(NC(=O)CSc2cn(CC(=O)N3CCC(C)CC3)c3ccccc23)c1 -1.08%
Cc1ccc(Nc2nc(O)c(CC(=O)Nc3ccc(C(C)C)cc3)s2)cc1C 0.202%
Cc1cccc(N2CC(C)Cn3c2nc2c3c(=O)n(CC(=O)OCc3ccccc3)c(=O)n2C)c1 (configuration not stated) -36.6%
CCN(C(=O)COc1cccnc1[N+](=O)[O-])c1ccccc1 -14.2%
CNc1nc2c(c(=O)n1C)CN(S(=O)(=O)c1ccccc1)CC2 11.5%
CC(C)c1noc(-c2ccc(-n3cnc(C(=O)NC4CC4)c3)nc2)n1 1.32%
COCCn1cnc2c(-c3ccccc3)cn(CC(=O)NCc3ccc(F)cc3)c2c1=O -1.66%
CC(=O)CCC(=O)Nc1ccc(-c2nnc3n2CCCCC3)cc1 -1.55%
COc1ccc(-c2nn(-c3ccccc3)cc2C(=O)N2CCCCC2)cc1 -1.66%
COc1ccccc1N(Cc1nc2nc(C)cc(C)n2n1)C(=O)c1ccccc1 -0.203%
OCc1ccccc1-c1cnc2sc(NCCc3ccccn3)nn12 16.3%
O=C(Nc1ccc(Oc2ccccc2F)cc1)C1CCN(Cc2cccc(O)c2)CC1 23%
Cc1cc(NC2CCCCC2)n2ncc(-c3ccccc3Cl)c2n1 -16.5%
CC12C(=O)N(CCCN3CCOCC3)CC(=O)N1CCc1c2[nH]c2ccccc12 (configuration not stated) 7.84%
COc1ccc(-c2ocnc2C(=O)NCc2ccc(OC)c(OC)c2)cc1 -6.37%
O=S(=O)(c1ccccc1)N1CCC(n2cnnc2-c2ccccc2)CC1 -0.303%
CC(=O)N1C[C@H]2C3(CCN(C(=O)c4ccccc4)CC3)CC[C@@]2(C(=O)N(C)C)C1 25.8%
COc1cc(NC(=O)C2CCCCC2)c(OC)cc1NC(=O)CCC(=O)N1CCCCC1 -281%
Cc1ccc(CC(=O)N2CCN(C(=O)c3cc(-c4ccccn4)n[nH]3)CC2)cc1 4.03%
COc1ccc(C2=NC3(CCN(Cc4cccc(F)c4)CC3)NC2=O)cc1 -23.4%
CCc1cnc(N2CC[C@@H]3CN(CCC(C)C)S(=O)(=O)[C@@H]3CC2)nc1 27.9%
Cc1ccc(Nc2nc(C(=O)NCCN3CCCCC3C)cc3occc23)cc1Cl (configuration not stated) -102%
COc1ccc(SCc2nc(N)nc(Nc3ccccc3)n2)cc1 -33%
COc1cccc(-c2nnc(-c3ccc(-n4ccnc4)nc3)o2)c1 -12.7%
COc1cn(CC(=O)Nc2cccc(C)c2)c(CSc2ccc(C)cc2)cc1=O -0.0406%
COc1ccc(C2CC(=O)c3cnc(NC(=O)c4cc(OC)c(OC)c(OC)c4)nc3C2)c(OC)c1 (configuration not stated) 24.2%
O=C(NCc1ccccc1F)c1nnn(-c2ccccc2)n1 14.4%
COc1ccc(-c2cc(C(F)F)n3ncc(C(=O)N(C)Cc4c(C)nn(C)c4C)c3n2)cc1 -14.7%
CCc1nnc(NC(=O)c2cc(-c3ccc(C)c(C)c3O)n[nH]2)s1 17.9%
O=C(NCC(c1ccco1)N1CCCCC1)c1ccccc1Cl (configuration not stated) -6.05%
COc1cc(Cl)ccc1-c1nc(-c2cccc(C(=O)N3CCCC3)c2)no1 16.1%
O=C(CN(c1ccc(Cl)cc1Cl)S(=O)(=O)c1ccccc1)NCc1ccncc1 2.13%
O=C(Nc1cc(-c2ccccc2)nn1C1CCS(=O)(=O)C1)c1ccccc1F (configuration not stated) -4.62%
Cn1cc(-c2cnc3n2CCC32CCN(S(=O)(=O)c3cccc(F)c3)CC2)cn1 -1.9%
COc1ccc(CN[C@H]2[C@H](O)[C@H](O)C[C@@H]2c2ccccc2)cn1 -17.6%
CNc1nc(C2CCNCC2)nc2c1CCN(S(=O)(=O)c1ccccc1Cl)C2 -118%
CNC(=O)Nc1ccc(C2(C(=O)NC3CCCC3)CCC2)cc1 -19.9%
Cc1ccc(S(=O)(=O)NCc2c(-c3ccccc3)c3cc(C)ccc3[nH]c2=O)cc1 -9.29%
COc1ccc(C(=O)NCC(=O)Nc2nc3ccccc3[nH]2)c(C)c1 9.21%
Cc1nnn(C23CC4CC(CC(C(=O)NC5CCCC5)(C4)C2)C3)n1 21.2%
Cc1sc(NC(=O)c2ccc(S(=O)(=O)N(C)CC3CCCO3)cc2)c(C(N)=O)c1C (configuration not stated) -70.8%
COc1cccc(NC(=O)N2CC[C@H]3N(C)CC[C@@]3(C(=O)N3CCCC3)CC2)c1 -23.3%
Cc1ccc(N(C)C(=O)C2CCC(=O)N2S(=O)(=O)c2ccccc2)cc1 (configuration not stated) 20.6%
COc1ccccc1OCc1nc(C)c(C(C)=O)s1 6.92%
O=C(NCc1ccc2c(c1)OCO2)c1nc(-c2cccnc2)no1 2.73%
O=C(O)CCNC(=O)/C(=C/c1ccc(Cl)cc1)NC(=O)c1ccco1 -2.38%
O=C(NCC(=O)N1CCCc2ccccc21)c1cccc2[nH]ccc12 5.02%
Cc1cccnc1NC(=O)C1c2ccccc2C(=O)N(C)C1c1cccs1 (configuration not stated) 7.71%
Cc1c(Cl)cccc1NC(=O)C[n+]1cc(-c2ccc(Cl)cc2)n2c1CCC2 27.5%
Cc1cc2n(n1)CCCN2C(=O)CCC(=O)Nc1ccc(F)cc1F -24.2%
COc1cccc(C(=O)N[C@@H]2C[C@@H](Oc3ccccc3)[C@H](O)[C@H]2O)c1 26.7%
COCc1ccc(C(=O)N2CCC3(CC2)CNC(=O)c2ccccc2O3)cc1 14.1%
COc1ccc(CCNCc2c(C(=O)O)n(Cc3ccc(Cl)cc3)c3ccccc23)c(OC)c1OC 18.6%
CNc1cc(C2CCCN2C(=O)c2cc3c([nH]c2=O)CCC3)ccn1 (configuration not stated) -20.8%
Cc1cc(C)n(-c2ccc(C(=O)NCC(c3ccccc3)c3c[nH]c4ccccc34)cc2)n1 (configuration not stated) -19.5%
CC(C)C(=O)N1CCN(C(=O)Cc2ccccc2)CC2(CC(=O)N(C)C2)C1 (configuration not stated) 17%
Cc1nn(-c2cccc(F)c2)c2c1C(C(=O)c1cc3ccccc3o1)CC(=O)N2 (configuration not stated) 2.53%
CCOc1nc(-c2ccc(Cl)cc2Cl)nc2ccccc12 13.4%
Cc1ccc(CNC(=O)c2ccc(-c3cccnc3)nc2)cc1 18.3%
CC(C)(C)C(=O)Cn1c(=O)n(Cc2ccco2)c(=O)c2ccccc21 1.71%
Cc1nc(C)n(CC2CCCCN2Cc2ncc(C(C)(C)C)o2)n1 (configuration not stated) -97.5%
